High-throughput results from PubChem.
Rows were chosen to be rich in hits. Some 17% of all compounds tested hit in one or more screens of this group.
ATXN2 expr inh = inhibitors of ATXN2 expression | 360,000 tested, 0.72% active | AID 1745845 | HEK-293 ATXN2-luciferase reporter, luminescence, 24 h | Potency, µM (titrated, usually from 57 µM), without a hit: at the top dose activity change, negative = inhibition, usual class: inhibitors; further: on the % scale 0 is the no-effect control and ±100 the full control effect; nearly all actives have a fitted effect of over 55% in size
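qHTS (up to 57 uM final) was run with 24 h compound exposure of reporter cells at 37 °C. Each well was multiplexed: SteadyGlo luminescence measured ATXN2-luciferase expression after a fluorogenic Gly-Phe-AFC viability readout (25 uM final).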
TDP1 cell CPT = growth inhibition of DT40 Tdp1-/-;hTDP1 cells with camptothecin (screen for TDP1 inhibitors); 420,000 tested, 12% active; chicken DT40 Tdp1-/-;hTDP1 cells + 20 nM CPT, ATP luminescence, 48 h; Potency, µM (doses to about 46.2 µM), without a hit: at the top dose activity change, negative = growth inhibition, hits mostly inhibitors; further: on the % scale 0 is the no-effect control and ±100 the full control effect; nearly all actives have a fitted effect of over 55% in size
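Cell growth measured by CellTiter-Glo luminescence after a minimum 48 h, 37 C compound exposure with 20 nM CPT in Tdp1-knockout DT40 cells stably expressing hTDP1, seeded 400/well; qHTS titration format.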
TDP1 cell noCPT = qHTS for Inhibitors of human tyrosyl-DNA phosphodiesterase 1 (TDP1): qHTS in cells in absence of CPT. DT40 Tdp1-/- hTDP1 cells, no CPT, ATP luminescence, 48 h. Potency, µM (titrated, usually from 46.2 µM), for inactives: at the top dose activity change, negative = growth inhibition, usual class: inhibitors. 420,000 tested, 15% active. AID 686978, 2013; further: on the % scale 0 is the no-effect control and ±100 the full control effect; nearly all actives have a fitted effect of over 55% in size
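Growth of hTDP1-complemented DT40 Tdp1-knockout cells is measured by ATP luminescence after at least 48 hr compound exposure at 37 °C, with DMSO substituting for the 20 nM CPT used in the parallel screen.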
HepG2 tox = kills HepG2 cells in TGF-b inhibitor counter-screen; HepG2 CAGA-GFP viability, ATP luminescence, 18 h; Potency, µM (titrated, usually from 46.1 µM), for the others: at the highest dose activity change, negative = cytotoxicity, actives largely listed as cytotoxic; 410,000 tested, 0.76% active; AID 588856
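HepG2 CAGA-GFP cells (1000/well, DMEM with 1% FBS) received compound, then TGF-beta at 500 pg/mL final, and were incubated 18 hours at 37 degrees C. Viability was read by CellTiter-Glo luminescence. Media-only wells were set as complete cell-killing and DMSO as no toxicity.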
ATXN viability = cell viability loss in ATXN counter-screen | S2 cells (HEK-293 line with an ATXN2-luciferase reporter) viability, CellTiter-Fluor protease fluorescence, 24 h | Potency, µM (series often up to 56.7 µM), hits mostly cytotoxic | 400,000 tested, 0.49% active | AID 651635; further: nearly all actives have a fitted effect of over 40% in size
TGFb inhibitor = inhibitors of TGF-b signaling; HepG2 CAGA-GFP TGF-b/SMAD3 reporter, GFP fluorescence, 18 h; TGF-beta stimulated, 500 pg/mL final; Potency, µM (top dose mostly 46.1 µM), inactives show top-dose activity, negative = inhibition, most hits filed as inhibitors; 410,000 tested, 1.2% active; AID 588855; further: on the % scale 0 is the no-effect control and ±100 the full control effect; nearly all actives have a fitted effect of over 65% in size
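HEPG2 CAGA-GFP cells (1000/well, DMEM with 1% FBS) were pre-incubated 2 h at 37 degrees C, given compound by pin tool, then stimulated with TGF-beta at 500 pg/mL final for 18 h before per-cell GFP fluorescence imaging.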
Starred values were filed as active, the others as inactive; i = inactive; ? = inconclusive; nt = no result shown; ! = not active in a repeat; [ ] = another dose, or the depositor's remark. The call rests on the fitted dose curve; in most records, active means well fitted curve in the direction sought with a large enough effect; inconclusive means small, poorly fitted or top-dose-only effect, or another doubt; inactive means no such curve, though single readings can be large; an effect the other way counts as inactive or inconclusive. Potency means the concentration at half of the fitted maximal effect.

SMILES	ATXN2 expr inh	TDP1 cell CPT	TDP1 cell noCPT	HepG2 tox	ATXN viability	TGFb inhibitor
Cc1cccc(-c2sc(Nc3ccccc3)n[n+]2-c2ccccc2)c1	-5%	?	?	-15%	i	-15%
CCOc1ccc(NC(=O)CN2C(=O)COc3ccc(S(=O)(=O)Nc4ccccc4)cc32)cc1	0%	?	?	-29%	?	?
CCCCn1nnnc1C1(C)CCC(=O)N1Cc1ccco1 (configuration not stated)	-3%	-11%	-19%	nt	i	nt
CCOc1ccc(N(C)S(=O)(=O)c2ccc(C)c(C(=O)NCCc3ccc(OC)cc3)c2)cc1	-10%	23µM*	?	0%	i	0%
CN(C)CCN(Cc1ccc(Cl)cc1)c1ccccn1	-4%	?	?	-11%	i	5%
O=C(Nc1ccc2oc(-c3ccccc3)nc2c1)c1ccc2ccccc2c1	4%	?	-7%	3%	i	1%
CC(=O)OC[C@H]1O[C@@H](n2ccc(=O)[nH]c2=S)C(OC(C)=O)C1OC(C)=O (some centres not stated)	3%	2%	-3%	-14%	i	-17%
Cc1nc(-n2nc(C)c(Cc3ccccc3Cl)c2C)sc1C(=O)N1CCCCC1C (configuration not stated)	nt	?	21µM*	-8%	nt	-13%
COC(=O)c1cc2oc(C)cc2n1CC(=O)Nc1ccc(C)cc1C	9%	-21%	-27%	20%	i	24%
Cc1nc(-c2coc3c(O)c(O)ccc3c2=O)cs1	nt	-18%[9.04 µM]	4%[9.04 µM]	nt	nt	nt
CCCS(=O)(=O)NC(=O)C1(C)CCCN(C(=O)c2ccc(C(F)(F)F)nc2C)C1 (configuration not stated)	5%	?	-92%	5%	i	8%
Cc1cc(C)c(S(=O)(=O)N(C)CC(=O)NCCCn2ccnc2)c(C)c1	9%	-12%	-26%	15%	i	4%
Cn1c(Oc2ccccc2)nc2c1c(=O)n(Cc1ccc(Cl)cc1Cl)c(=O)n2C	-1%	15µM*	16µM*	-13%	i	-6%
CC(=O)c1c(C)n(CC(=O)NCc2ccc3c(c2)OCO3)c2ccccc12	-3%	13µM*	14µM*	-11%	i	-20%
CC(C)(C)c1ccc(C(=O)Nc2ccc(-c3nc4ccccc4o3)c(O)c2)cc1	9%	5%	-17%	18%	i	-2%
CCN(Cc1ccccc1)C(c1ccc(C)cc1)c1nnnn1C(C)(C)C (configuration not stated)	-12%	?	?	0%	i	15%
COc1ccc(Cl)cc1C(=O)NC(=S)Nc1cc(-c2nc3ccccc3[nH]2)ccc1C	-15%	?	15µM*	1%	i	6%
Cc1c(O)ccc2c(CN(C)Cc3ccccc3)cc(=O)oc12	-37%	?	18µM*	-5%	nt	-5%
COc1ccc(CCN2CC(C(=O)NCCc3cnn(C)c3)CCC2=O)cc1 (configuration not stated)	11%	?	?	-1%	i	-2%
Nc1nc2[nH]cc(CCc3ccc(C(=O)N[C@@H](CCC(=O)O)C(=O)O)cc3)c2c(=O)[nH]1	-14%	0.047µM*	0.03µM*	-7%	nt	-14%
CCC1(CC)Cc2ccccc2C(C2=C(O)CC(C)(C)CC2=O)=N1	0%	-11%	-14%	0%	i	0%
C[C@@H]1CCN(C(=O)CC#N)C[C@H]1N(C)c1ncnc2[nH]ccc12	33%	nt	nt	nt	nt	nt
COC(=O)c1ccc(CC2(C)C(=O)Nc3ccc(OC(F)(F)F)cc32)o1 (configuration not stated)	-2%	-14%	-22%	-24%	i	-31%
Cc1cnc2ccccc2c1/C=C/c1ccc(N(C)C)cc1	nt	?	?	-28%	nt	-28%
Cc1cc(C)c2nc(SCC(=O)NCCC3=CCCCC3)cc(C)c2c1	0%	?	21µM*	-14%	i	5%
SMILES	ATXN2 expr inh	TDP1 cell CPT	TDP1 cell noCPT	HepG2 tox	ATXN viability	TGFb inhibitor
COC(=O)COc1ccc(-c2ccc(F)cc2)cc1C=O	-10%	?	?	7%	i	-6%
COc1ccc(OC)c(N(CC(=O)N2CCN(c3cc(Cl)ccc3C)CC2)S(C)(=O)=O)c1	-32%	15µM*	?	-25%	i	-3%
COc1ccc(S(=O)(=O)N2c3ccccc3NC(=O)CC2C)cc1 (configuration not stated)	0%	-11%	4%	-28%	i	0%
CC1CCCN(C(=O)COc2ccc(Nc3ccccc3)cc2)C1 (configuration not stated)	5%	?	?	5%	i	-5%
CCCN(Cc1cccs1)C(=O)Nc1cc(Cl)ccc1C	nt	?	23µM*	-3%	nt	13%
Nc1nc2cc3c(cc2cc1C(=O)NCc1ccc(F)cc1)OCO3	-14%	16µM*	4.1µM*	nt	i	nt
CCc1sc(C(=O)Nc2ccc3c(c2)OCO3)cc1C	70%	-3%	?	-3%	i	?
Cc1ccc(NC(=O)N2CCc3c(sc4c3CCCC4)C2c2ccccc2)cc1F (configuration not stated)	3%	?	15µM*	-29%	?	-16%
COc1ccc(-c2noc(CSc3nnc(Cc4ccccc4)n3-c3ccc(F)cc3)n2)cc1	?	?	16µM*	-36%	nt	16µM*
O=c1c2ccccc2nc(-c2ccco2)n1CCCn1ccnc1	5%	-25%	-7%	-1%	i	3%
Cc1ccc([N+](=O)[O-])cc1N=Nc1c(-c2ccc([N+](=O)[O-])cc2)[nH]n(C(N)=S)c1=O	?	8.2µM*	2.9µM*	-34%	?	2.8µM*
CN(C)C(=O)c1ccc(-c2ccc3ncnc(NC4CC4)c3c2)cc1	nt	-7%	?	nt	nt	nt
CCc1ccc(NC(=O)Cn2c(=O)n(CCC(=O)NCCc3ccc(Cl)cc3)c(=O)c3ccccc32)cc1	9%	2%	-1%	-2%	i	0%
O=C(CCN1CCOCC1)c1ccc(N2CCCCC2)cc1	?	1.6µM*	4.1µM*	-99%	?	14µM*
CCOC(=O)C1(CC2CCCCO2)CCN(Cc2nc3ccccc3[nH]2)CC1 (configuration not stated)	-5%	?	-10%	-6%	i	0%
CCc1ccc(NS(=O)(=O)c2cc3c(cc2C)n(C)c(=O)c(=O)n3C)cc1	1%	15µM*	13µM*	19%	i	13%
